A short description of test [1]: ATG_NFI_CIS: Attagene CIS-FACTORIAL HepG2 Assay for human Nuclear Factor I (NFI) (AID 2282989). The note with it: HepG2 cis-regulatory reporter, NFI response element transcription; actives raise or lower the signal. The essentials: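 Reporter transcripts were measured by RT-PCR with fluorescent primer extension and capillary electrophoresis 24 h post-treatment. HepG2 cells carried transiently transfected cis-regulated reporter constructs reporting endogenous factor activity; gain or loss fitted against DMSO baseline.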

The target of test [2] is Myc proto-oncogene protein (Homo sapiens) (UniProt P01106). The test can be described thus: ATG_Myc_CIS: Attagene CIS-FACTORIAL HepG2 Assay for human Myelocytomatosis (Myc) Proto-Oncogene Transcription Factor (AID 2282990). The note with it: HepG2, Attagene cis-reporter transcription factor activity; actives raise or lower the signal. The gist of the method: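 After 24 h chemical treatment of HepG2 cells carrying multiplexed cis-regulated reporter constructs, reporter transcripts quantified by RT-PCR and capillary electrophoresis of fluorescent fragments. Gain or loss fitted against DMSO baseline.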
Sequence of Myc proto-oncogene protein (Homo sapiens) (P01106 whole entry, looked up, the tested form may be a part): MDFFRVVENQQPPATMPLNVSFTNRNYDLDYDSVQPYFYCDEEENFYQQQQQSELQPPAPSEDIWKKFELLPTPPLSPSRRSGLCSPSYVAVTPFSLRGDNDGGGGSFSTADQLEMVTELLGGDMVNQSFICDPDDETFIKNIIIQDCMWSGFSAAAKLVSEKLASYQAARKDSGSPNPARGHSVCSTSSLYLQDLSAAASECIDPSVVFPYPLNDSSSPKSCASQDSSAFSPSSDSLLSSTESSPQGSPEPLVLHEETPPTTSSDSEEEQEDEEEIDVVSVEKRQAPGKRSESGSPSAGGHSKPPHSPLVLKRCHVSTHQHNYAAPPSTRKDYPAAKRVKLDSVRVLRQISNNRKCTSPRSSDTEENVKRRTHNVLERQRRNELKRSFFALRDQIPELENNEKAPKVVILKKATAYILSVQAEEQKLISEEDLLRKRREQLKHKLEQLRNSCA

Test [3] can be described thus: ATG_NF_kB_CIS: Attagene CIS-FACTORIAL HepG2 Assay for human Nuclear Factor Kappa B (NF-kB) (AID 2282991). The note with it: HepG2 Attagene cis-factorial NF-kB reporter mRNA; actives raise or lower the signal. The gist of the method:
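Endpoint from a 52-component multiplexed HepG2 reporter panel: cis-regulated transcription units transiently transfected, 24 h dosing, reporter mRNA quantified by RT-PCR and capillary electrophoresis, scored as increase or decrease against DMSO.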

Test [4] can be described thus: ATG_NRF2_ARE_CIS: Attagene CIS-FACTORIAL HepG2 Assay for human Nuclear Factor Erythroid 2 Related Factor 2 (NFR2) response to Antioxidant Response Elements (ARE) (AID 2282992). The note with it: HepG2 Attagene ARE/NRF2 reporter, transcription factor activity; actives raise or lower the signal. The essentials: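 Endogenous transcription factor activity read out as reporter transcript levels (RT-PCR plus capillary electrophoresis, fluorescence) in transiently transfected HepG2 cells. Measured at 24 h after dosing; gain or loss of signal fitted versus DMSO.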

The nature of test [5]: ATG_Oct_MLP_CIS: Attagene CIS-FACTORIAL HepG2 Assay for human Octamer-Binding Transcription Factor (Oct) (AID 2282993). The note with it: HepG2 Attagene cis-factorial Oct reporter, mRNA; actives raise or lower the signal. The gist of the method:
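Readout is reporter transcript level from RT-PCR with fluorescent primer extension and capillary electrophoresis, fitted in both directions against DMSO. Transfected HepG2 reporter units report endogenous factor activity after 24 h dosing.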

Test [6] has as its target Cellular tumor antigen p53 (Homo sapiens) (UniProt P04637). The test can be described thus: ATG_p53_CIS: Attagene CIS-FACTORIAL HepG2 Assay for human p53 Transcription Factor (AID 2282994). The note with it: HepG2 p53 cis-element reporter, Attagene mRNA; actives raise or lower the signal. The essentials:
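Endogenous p53 activity read in transiently transfected HepG2 from a cis-element-driven reporter transcript after 24 h exposure. RNA reverse-transcribed, PCR-amplified, fluorescently labelled and sized by capillary electrophoresis; gain or loss fitted against DMSO baseline.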

Test [7] is described as follows: BSK_3C_uPAR: BioMAP Diversity Plus: 3C Assay for Urokinase-type plasminogen activator receptor (uPAR) Biomarker Activity (AID 2282998). The note with it: BioMAP 3C HUVEC, uPAR biomarker ELISA; actives raise or lower the signal. The essentials:
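Cell-surface uPAR on HUVEC (3C system) read by ELISA at 24 h post-treatment, with DMSO as baseline and fitting in both directions. Parallel cultures stained with SRB to flag overt cytotoxicity.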

Test [8] is described as follows: BSK_3C_VCAM1: BioMAP Diversity Plus: 3C Assay for Vascular cell adhesion molecule 1 (VCAM1) Biomarker Activity (AID 2282999). The note with it: BioMAP 3C HUVEC, VCAM1 ELISA, cytokine-stimulated; actives raise or lower the signal. The gist of the method:
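Activity fitted in both directions relative to DMSO, with ELISA measurement of the surface marker on primary HUVEC (3C) at 24 h post-treatment; parallel SRB staining (0.1% SRB, TCA-fixed, 560 nm) flagged overt cytotoxicity.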
On the technique in general: An ELISA detects its analyte on a solid surface through an enzyme-linked reagent.

The nature of test [9]: BSK_4H_Eotaxin3: BioMAP Diversity Plus: 4H Assay for Eotaxin 3 Biomarker Activity (AID 2283000).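 For outcome: CCL26 protein level quantified by ELISA in parallel with SRB cytotoxicity check.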 The note with it: primary human endothelial cells (HUVEC); actives raise or lower the signal. The essentials: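 Eotaxin-3 (CCL26) levels were measured by ELISA in HUVEC primary cultures 24 h post-dosing. Gain or loss of signal was fitted in both directions, with DMSO serving as baseline and negative control.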

Read-out in test [10]: Intercellular Adhesion Molecule 1 (ICAM1), ICAM1 (gene 3383)
Put plainly: BSK_3C_ICAM1: BioMAP Diversity Plus: 3C Assay for Intercellular Adhesion Molecule 1 (ICAM1) Biomarker Activity (AID 2283003). The note with it: primary human endothelial cells (HUVEC); actives raise or lower the signal. The essentials:
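Chemicals are dosed onto primary human umbilical vein endothelium (3C system). After 24 h, ICAM-1 is measured by ELISA, and responses are fitted bidirectionally relative to DMSO.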

In test [11] the target is Peroxisome proliferator-activated receptor gamma (Homo sapiens) (UniProt P37231). The test can be described thus: ATG_PPARg_TRANS: Attagene TRANS-FACTORIAL HepG2 Assay for human Peroxisome Proliferator-activated Receptor-gamma (PPARg) (AID 2283007; active = hit-call score of the fitted dose curve at least 0.9, where 1 is the maximum). The essentials: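 Endpoint reflects upward reporter mRNA change versus DMSO controls. Setup: transiently transfected HepG2, GAL4-UAS reporters driven by chimeric NR-Gal4, 24 h incubation, RT-PCR with capillary electrophoresis read-out.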
Sequence of Peroxisome proliferator-activated receptor gamma (Homo sapiens) (P37231 whole entry, looked up, the tested form may be a part): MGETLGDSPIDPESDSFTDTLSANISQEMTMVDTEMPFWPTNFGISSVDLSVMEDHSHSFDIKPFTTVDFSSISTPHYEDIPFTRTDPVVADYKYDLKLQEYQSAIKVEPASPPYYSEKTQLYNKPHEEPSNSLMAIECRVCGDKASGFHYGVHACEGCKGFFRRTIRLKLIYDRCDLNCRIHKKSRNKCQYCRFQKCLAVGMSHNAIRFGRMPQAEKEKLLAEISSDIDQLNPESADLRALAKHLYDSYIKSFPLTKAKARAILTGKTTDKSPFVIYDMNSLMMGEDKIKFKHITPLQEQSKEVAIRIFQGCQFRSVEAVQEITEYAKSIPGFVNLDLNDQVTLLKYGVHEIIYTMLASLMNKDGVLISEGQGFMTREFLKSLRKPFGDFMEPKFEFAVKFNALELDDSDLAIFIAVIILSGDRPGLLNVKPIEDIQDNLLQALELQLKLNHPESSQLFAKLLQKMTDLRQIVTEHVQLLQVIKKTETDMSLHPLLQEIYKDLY

In test [12] the target is Nuclear receptor subfamily 1 group I member 2 (Homo sapiens) (UniProt O75469). The test can be described thus: ATG_PXR_TRANS: Attagene TRANS-FACTORIAL HepG2 Assay for human Pregnane X Receptor (PXR) (AID 2283008; active = hit-call score of the fitted dose curve at least 0.9, where 1 is the maximum). The essentials: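 Transactivation by exogenous PXR–GAL4 fusion measured as reporter transcript induction after 24 h compound treatment of transfected human HepG2 cells. Read-out via RT-PCR and capillary electrophoresis of labelled fragments, fitted upward relative to DMSO.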
Sequence of Nuclear receptor subfamily 1 group I member 2 (Homo sapiens) (O75469 whole entry, looked up, the tested form may be a part): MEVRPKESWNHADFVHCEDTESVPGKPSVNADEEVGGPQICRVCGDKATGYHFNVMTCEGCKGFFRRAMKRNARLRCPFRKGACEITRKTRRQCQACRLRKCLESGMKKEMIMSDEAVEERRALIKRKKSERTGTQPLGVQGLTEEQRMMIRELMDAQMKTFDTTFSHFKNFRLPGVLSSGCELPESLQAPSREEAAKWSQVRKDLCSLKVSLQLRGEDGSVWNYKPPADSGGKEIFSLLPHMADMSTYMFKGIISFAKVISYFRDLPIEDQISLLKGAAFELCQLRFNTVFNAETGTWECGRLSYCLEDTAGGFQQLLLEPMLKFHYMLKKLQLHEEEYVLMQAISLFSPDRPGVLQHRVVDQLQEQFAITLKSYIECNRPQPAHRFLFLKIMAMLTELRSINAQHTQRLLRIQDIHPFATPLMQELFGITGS

Test [13] deals with human RAR-related Orphan Receptor beta (RORb), RORB (gene 6096) (UniProt Q92753). The test can be described thus: ATG_RORb_TRANS: Attagene TRANS-FACTORIAL HepG2 Assay for human RAR-related Orphan Receptor beta (RORb) (AID 2283010; active = hit-call score of the fitted dose curve at least 0.9, where 1 is the maximum). The essentials:
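Transfect HepG2 with multiple GAL4-UAS reporter transcription units; dose chemicals for 24 h; isolate RNA, reverse-transcribe and PCR-amplify reporter sequences; label, digest and resolve fragments by capillary electrophoresis; fit increases relative to DMSO.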

Test [14] deals with human Peroxisome Proliferator-activated Receptor alpha (PPARa), PPARA (gene 5465) (UniProt Q07869). The test can be described thus: ATG_PPARa_TRANS: Attagene TRANS-FACTORIAL HepG2 Assay for human Peroxisome Proliferator-activated Receptor alpha (PPARa) (AID 2283001; active = hit-call score of the fitted dose curve at least 0.9, where 1 is the maximum). The essentials:
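Reporter transcripts quantified by RT-PCR plus capillary electrophoresis after 24 h treatment, fitted upward relative to DMSO. Cells: human HepG2 transiently carrying multiple GAL4-UAS reporter units driven by NR-Gal4 chimeras.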

Test [15] has as its target human Peroxisome Proliferator-activated Receptor delta (PPARd), PPARD (gene 5467) (UniProt Q03181). Put plainly: ATG_PPARd_TRANS: Attagene TRANS-FACTORIAL HepG2 Assay for human Peroxisome Proliferator-activated Receptor delta (PPARd) (AID 2283002; active = hit-call score of the fitted dose curve at least 0.9, where 1 is the maximum). The essentials: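 Read-out is induced reporter mRNA, quantified by RT-PCR with fluorescent labelling and capillary electrophoresis after 24 h dosing. Cells are HepG2 transiently carrying multiple GAL4-UAS reporter units driven by exogenous NR-GAL4 chimeras; DMSO serves as baseline.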

The nature of test [16]: BSK_3C_Proliferation: Cell Proliferation Assessment in the BioMAP Diversity Plus: 3C Assay (AID 2283006). The note with it: primary human endothelial cells (HUVEC). The essentials:
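Cells (human umbilical vein endothelial, sub-confluent) receive test chemical; after 48 h they are fixed in 10% trichloroacetic acid, stained with 0.1% SRB and read at 560 nm. Activity is referenced to DMSO, fitting increases and decreases.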

In test [17] the target is Retinoic acid receptor alpha (Homo sapiens) (UniProt P10276). Put plainly: ATG_RARa_TRANS: Attagene TRANS-FACTORIAL HepG2 Assay for human Retinoic Acid Receptor alpha (RARa) (AID 2283005; active = hit-call score of the fitted dose curve at least 0.9, where 1 is the maximum). The essentials:
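Reporter transcripts, measured by RT-PCR with fluorescent labeling and capillary electrophoresis after 24 h dosing, reflect activity of an exogenous human RARa–GAL4 fusion in transiently transfected HepG2. Fitted for increase relative to DMSO.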

The target of test [18] is human Retinoic Acid Receptor gamma (RARg), RARG (gene 5916) (UniProt P13631). The test can be described thus: ATG_RARg_TRANS: Attagene TRANS-FACTORIAL HepG2 Assay for human Retinoic Acid Receptor gamma (RARg) (AID 2283009; active = hit-call score of the fitted dose curve at least 0.9, where 1 is the maximum). The essentials:
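TRANS format measured activity of exogenous NR-GAL4 fusion (RARg) in transfected HepG2 liver cells after 24 h dosing. Induced reporter RNA was detected by RT-PCR/capillary electrophoresis fluorescence, analysed in the positive direction against DMSO.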

The target of test [19] is human RAR-related Orphan Receptor gamma (RORg), RORC (gene 6097) (UniProt P51449). The test can be described thus: ATG_RORg_TRANS: Attagene TRANS-FACTORIAL HepG2 Assay for human RAR-related Orphan Receptor gamma (RORg) (AID 2283011; active = hit-call score of the fitted dose curve at least 0.9, where 1 is the maximum). The essentials: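 HepG2 cells transiently transfected with GAL4-UAS reporter units and chimeric RORg-Gal4 construct; after 24 h chemical exposure, reporter mRNA measured by RT-PCR with fluorescent capillary electrophoresis, gain of signal fitted against DMSO.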
Sequence of human RAR-related Orphan Receptor gamma (RORg), RORC (gene 6097) (P51449 whole entry, looked up, the tested form may be a part): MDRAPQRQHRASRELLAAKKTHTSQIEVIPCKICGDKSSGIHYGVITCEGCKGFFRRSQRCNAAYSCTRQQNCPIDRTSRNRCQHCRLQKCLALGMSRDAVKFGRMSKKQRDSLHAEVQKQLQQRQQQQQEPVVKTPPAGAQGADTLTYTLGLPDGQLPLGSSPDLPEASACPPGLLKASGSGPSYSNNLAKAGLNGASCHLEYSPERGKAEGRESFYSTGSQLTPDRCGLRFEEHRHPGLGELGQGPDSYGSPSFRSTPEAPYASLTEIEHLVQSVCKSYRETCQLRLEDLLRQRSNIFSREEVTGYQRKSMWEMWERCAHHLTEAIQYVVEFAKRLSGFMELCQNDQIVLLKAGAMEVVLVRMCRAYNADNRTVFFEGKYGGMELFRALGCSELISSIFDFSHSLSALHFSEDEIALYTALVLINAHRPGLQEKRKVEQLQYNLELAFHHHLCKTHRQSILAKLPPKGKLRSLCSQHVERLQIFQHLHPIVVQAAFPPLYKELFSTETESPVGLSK

Records with an inconclusive call do not appear. A structure can be active in one record and inactive in another. The source made the active and inactive calls. Rule for the calls, unless noted: active = hit-call score of the fitted dose curve at least 0.9, where 1 is the maximum; inactive = score below 0.9.

Here are results for nine compounds from PubChem BioAssay (EPA / NIEHS).

Sequence of human Peroxisome Proliferator-activated Receptor delta (PPARd), PPARD (gene 5467) (Q03181 whole entry, looked up, the tested form may be a part): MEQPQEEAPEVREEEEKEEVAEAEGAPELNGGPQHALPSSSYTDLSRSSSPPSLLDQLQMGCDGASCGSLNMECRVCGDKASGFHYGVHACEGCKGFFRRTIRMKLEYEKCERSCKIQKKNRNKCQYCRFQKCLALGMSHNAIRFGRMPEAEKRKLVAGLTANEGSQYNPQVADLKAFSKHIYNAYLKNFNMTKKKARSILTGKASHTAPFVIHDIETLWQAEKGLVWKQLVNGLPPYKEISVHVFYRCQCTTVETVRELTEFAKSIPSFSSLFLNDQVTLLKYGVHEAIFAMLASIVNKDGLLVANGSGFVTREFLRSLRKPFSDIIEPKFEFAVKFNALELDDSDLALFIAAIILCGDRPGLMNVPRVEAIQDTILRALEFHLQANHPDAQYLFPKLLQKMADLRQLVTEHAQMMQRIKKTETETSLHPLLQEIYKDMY
Sequence of Cellular tumor antigen p53 (Homo sapiens) (P04637 whole entry, looked up): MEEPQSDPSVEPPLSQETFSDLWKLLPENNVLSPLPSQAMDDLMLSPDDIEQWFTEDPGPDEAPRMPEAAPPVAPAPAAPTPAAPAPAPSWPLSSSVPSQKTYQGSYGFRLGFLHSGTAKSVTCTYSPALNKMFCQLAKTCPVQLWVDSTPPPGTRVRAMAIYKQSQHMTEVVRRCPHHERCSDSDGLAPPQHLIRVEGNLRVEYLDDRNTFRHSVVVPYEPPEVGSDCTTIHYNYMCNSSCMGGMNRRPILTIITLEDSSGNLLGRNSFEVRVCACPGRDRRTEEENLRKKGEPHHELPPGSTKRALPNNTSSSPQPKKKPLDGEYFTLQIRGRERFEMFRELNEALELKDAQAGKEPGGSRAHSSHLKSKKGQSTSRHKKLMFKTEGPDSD
Sequence of human Peroxisome Proliferator-activated Receptor alpha (PPARa), PPARA (gene 5465) (Q07869 whole entry, looked up, the tested form may be a part): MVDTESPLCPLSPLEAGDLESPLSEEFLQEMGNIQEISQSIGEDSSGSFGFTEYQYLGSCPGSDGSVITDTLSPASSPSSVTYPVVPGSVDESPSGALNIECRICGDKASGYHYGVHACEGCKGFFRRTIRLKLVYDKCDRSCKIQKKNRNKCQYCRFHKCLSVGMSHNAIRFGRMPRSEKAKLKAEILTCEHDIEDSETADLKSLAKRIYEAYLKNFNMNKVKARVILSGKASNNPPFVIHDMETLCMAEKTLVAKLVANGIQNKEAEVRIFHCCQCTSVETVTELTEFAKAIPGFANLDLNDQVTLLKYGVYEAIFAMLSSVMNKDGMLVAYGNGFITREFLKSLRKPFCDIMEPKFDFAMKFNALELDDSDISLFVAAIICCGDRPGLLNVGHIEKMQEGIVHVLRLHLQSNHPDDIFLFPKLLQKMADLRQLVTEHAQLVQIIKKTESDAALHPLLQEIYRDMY
Sequence of human RAR-related Orphan Receptor beta (RORb), RORB (gene 6096) (Q92753 whole entry, looked up, the tested form may be a part): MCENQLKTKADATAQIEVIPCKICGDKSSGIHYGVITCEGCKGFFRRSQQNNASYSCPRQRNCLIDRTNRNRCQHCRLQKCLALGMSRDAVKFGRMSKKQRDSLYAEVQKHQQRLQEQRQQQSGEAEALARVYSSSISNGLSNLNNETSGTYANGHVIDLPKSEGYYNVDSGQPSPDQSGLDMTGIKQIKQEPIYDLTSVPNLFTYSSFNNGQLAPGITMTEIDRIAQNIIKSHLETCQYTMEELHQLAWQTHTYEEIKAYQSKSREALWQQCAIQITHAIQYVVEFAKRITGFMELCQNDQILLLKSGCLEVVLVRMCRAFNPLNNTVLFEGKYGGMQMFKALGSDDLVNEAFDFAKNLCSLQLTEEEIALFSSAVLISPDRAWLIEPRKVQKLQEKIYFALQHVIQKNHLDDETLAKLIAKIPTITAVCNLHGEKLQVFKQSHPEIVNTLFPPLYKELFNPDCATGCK
Sequence of Retinoic acid receptor alpha (Homo sapiens) (P10276 whole entry, looked up, the tested form may be a part): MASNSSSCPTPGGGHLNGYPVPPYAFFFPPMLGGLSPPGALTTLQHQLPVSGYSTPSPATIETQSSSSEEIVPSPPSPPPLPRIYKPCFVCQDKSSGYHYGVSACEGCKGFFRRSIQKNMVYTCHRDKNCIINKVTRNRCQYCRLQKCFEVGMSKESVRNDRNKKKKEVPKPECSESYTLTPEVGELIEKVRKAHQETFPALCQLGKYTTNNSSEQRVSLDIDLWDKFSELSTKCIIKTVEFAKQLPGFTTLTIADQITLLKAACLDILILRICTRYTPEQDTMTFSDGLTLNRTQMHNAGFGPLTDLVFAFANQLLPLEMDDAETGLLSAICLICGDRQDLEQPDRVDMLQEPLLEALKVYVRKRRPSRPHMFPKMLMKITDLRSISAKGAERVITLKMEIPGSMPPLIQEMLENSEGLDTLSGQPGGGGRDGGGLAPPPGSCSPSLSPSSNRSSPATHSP
Sequence of human Retinoic Acid Receptor gamma (RARg), RARG (gene 5916) (P13631 whole entry, looked up, the tested form may be a part): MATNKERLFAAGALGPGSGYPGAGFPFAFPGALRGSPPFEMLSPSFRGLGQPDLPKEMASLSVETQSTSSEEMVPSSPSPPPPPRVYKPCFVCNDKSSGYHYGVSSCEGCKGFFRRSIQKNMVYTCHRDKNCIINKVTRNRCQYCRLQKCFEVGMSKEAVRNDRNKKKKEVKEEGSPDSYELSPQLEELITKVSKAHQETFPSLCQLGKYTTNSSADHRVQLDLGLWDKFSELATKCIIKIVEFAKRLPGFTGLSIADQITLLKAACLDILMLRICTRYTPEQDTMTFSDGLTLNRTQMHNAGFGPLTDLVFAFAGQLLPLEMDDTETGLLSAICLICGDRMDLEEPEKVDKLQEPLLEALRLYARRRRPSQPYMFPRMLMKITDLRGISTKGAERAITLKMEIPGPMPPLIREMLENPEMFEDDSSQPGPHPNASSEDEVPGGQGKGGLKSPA

`BrC1CCC(Br)C(Br)CCC(Br)C(Br)CCC1Br` (stereo not given): the AC50 in [1] was 46 µM (active); in test [4] it was 23.1 µM (active); in [5], 58.6 µM (active); in test [7] it was 3.22 µM (active); in [8], 4.6 µM (active); in test [9], 3.25 µM (active). For the same compound, the AC50 in [12] was 2.86 µM (active). For the same compound, the outcome in test [2], in [3], in test [6], in test [10], in [11] and in [13] was inactive.
For `CCCCC(CC)COC(=O)/C=C\C(=O)OCC(CC)CCCC` (stereo not given), the compound was called inactive in test [1], in test [2], in [5], in test [6], in test [7] and in [8]. Moreover, the outcome in [9], in test [14], in [15], in test [10] and in [16] was inactive. The AC50 in test [3] was 45.6 µM (active); in test [4], 9.08 µM (active); in [11], 4.7 µM (active); in test [12] it was 4.17 µM (active).
Take `O=c1cc(-c2ccccc2)oc2cc(O)cc(O)c12`: the result in test [1], in test [2], in test [5], in test [14], in test [15] and in test [17] was inactive. In addition, the outcome in test [12] and in test [18] was inactive. For the same compound, the results for the AC50 in [3], in [4] and in test [6] were 12.4 µM (active), 2.2 µM (active) and 3.66 µM (active), respectively.
In the case of `O=C(O)c1cccc([N+](=O)[O-])c1`, the compound was called inactive in test [1], in test [2], in [3], in test [4], in test [5] and in test [6]. Further, the compound was classed as inactive in [14], in test [15], in test [11], in test [12], in test [13] and in test [19].
With `c1ccc2[nH]ccc2c1`, the compound was classed as inactive in [1], in test [2], in test [3], in [4], in test [5] and in test [6]. The outcome in [14], in [15], in test [11], in test [12] and in [13] was inactive.
In the case of `C[C@H]1C[C@H]2[C@@H]3CCC4=CC(=O)C=C[C@]4(C)[C@@]3(F)[C@@H](O)C[C@]2(C)[C@@]1(O)C(=O)COP(=O)(O)O`, the compound was classed as inactive in test [1], in test [2], in [3], in test [5], in test [6] and in [14]. Moreover, the result in test [15] and in test [11] was inactive. In addition, the AC50 in [4] is 15.6 µM (active).
In the case of `CCCCCCCCC`, the call in [1], in [2], in test [3], in test [4], in [5] and in test [6] was inactive. The outcome in test [14], in [15] and in [11] was inactive.
For `C=CC(C)(O)CCC=C(C)CCC=C(C)C` (stereo not given), the AC50 in [1] is 143 µM (active); in test [2], 181 µM (active); in [3], 180 µM (active); in test [4], 100 µM (active); in [5], 82.7 µM (active); in [11], 32.6 µM (active). Further, the AC50 in [12] was 3.93 µM (active). For the same compound, the compound was classed as inactive in test [6], in [14] and in test [15].
For the compound `Nc1cc([N+](=O)[O-])ccc1O`, the outcome in test [1], in test [2], in test [3], in test [5], in test [6] and in [7] was inactive. Besides, the outcome in test [8], in test [9], in test [14], in [15], in [10] and in test [11] was inactive. Also, in test [13], the call was inactive. The concentration at half-maximal activity (AC50) was 38.1 µM (active) in [4] and 14.9 µM (active) in test [9].

A word on the AC50: it is the concentration giving half of the maximal activity seen.
